Screening results deposited in PubChem by National Center for Advancing Translational Sciences (NCATS).
FEN1 inhibitor – inhibitors of human flap endonuclease 1 | P39748 | Recombinant FEN1 flap cleavage, fluorescence, 15 min | Potency, µM (titrated, usually from 114 µM), for the others: at the top dose activity change, negative = inhibition, usual class: inhibitors | actives 0.35% (n = 390,000); also: % is scaled to controls: 0 for no effect and ±100 for the full control effect; nearly all actives have a fitted effect of over 65% in size
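Steps: FEN1 (10 nM) dispensed; compound added by pin tool; 15 min at room temperature; substrate added to 50 nM final; reads at 0 min and 15 min; data normalized and fitted (four-parameter Hill).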
Pol beta inh – inhibitors of human DNA polymerase beta; Potency, µM (doses to about 114 µM), inactives show at the highest dose activity change, negative = inhibition, usual class: inhibitors; P06746; actives 1.3% (n = 340,000); Pol beta primer extension/strand displacement, fluorescence kinetic; also: % is scaled to controls: 0 for no effect and ±100 for the full control effect
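Kinetic readout of DNA synthesis with strand displacement by Pol beta. Compound and 10 nM enzyme sit 15 min at room temperature; 50 nM substrate starts the reaction, read immediately and at 10 min.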
Pol eta inh – inhibitors of human DNA polymerase eta; recombinant Pol eta, fluorescent DNA replication assay; Q9Y253; Potency, µM (doses to about 114 µM), inactives show at the top dose activity change, negative = inhibition, hits mostly inhibitors; actives 1.2% (n = 390,000); also: % is scaled to controls: 0 for no effect and ±100 for the full control effect
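Pol eta (10 nM) was preincubated with compounds for 15 min at room temperature, after which fluorescent replication substrate (50 nM final) was added to start the reaction. Fluorescence was read kinetically at 0 and 10 min.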
POLI inh – DNA polymerase iota (human) inhibition; Q9UNA4; Pol iota fluorescent replication assay, 10 min; Potency, µM (doses to about 115 µM), for the others: at the highest dose activity, negative = inhibition, actives largely listed as inhibitors; actives 1% (n = 390,000); AID 588590
Target sequence (Q9UNA4 whole entry, looked up): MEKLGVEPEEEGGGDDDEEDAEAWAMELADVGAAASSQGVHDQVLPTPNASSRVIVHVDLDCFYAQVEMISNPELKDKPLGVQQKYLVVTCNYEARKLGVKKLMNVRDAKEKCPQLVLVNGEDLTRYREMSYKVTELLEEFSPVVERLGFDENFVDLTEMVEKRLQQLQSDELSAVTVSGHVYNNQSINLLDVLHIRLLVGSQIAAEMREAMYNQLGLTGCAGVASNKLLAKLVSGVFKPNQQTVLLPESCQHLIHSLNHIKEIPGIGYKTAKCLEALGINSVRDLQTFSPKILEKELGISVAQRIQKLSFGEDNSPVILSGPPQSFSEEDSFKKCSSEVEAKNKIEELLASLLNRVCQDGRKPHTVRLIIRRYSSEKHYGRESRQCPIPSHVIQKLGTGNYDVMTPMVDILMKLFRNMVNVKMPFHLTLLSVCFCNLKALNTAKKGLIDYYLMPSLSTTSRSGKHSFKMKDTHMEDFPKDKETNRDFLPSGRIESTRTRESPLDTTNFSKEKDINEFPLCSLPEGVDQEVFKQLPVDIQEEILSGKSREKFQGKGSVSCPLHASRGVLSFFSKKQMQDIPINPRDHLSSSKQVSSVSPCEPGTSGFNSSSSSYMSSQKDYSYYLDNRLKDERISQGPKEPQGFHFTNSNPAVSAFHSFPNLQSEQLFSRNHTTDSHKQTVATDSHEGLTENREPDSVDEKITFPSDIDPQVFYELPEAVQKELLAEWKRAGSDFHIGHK
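Pol iota at 10 nM preincubated 15 min with compounds at room temperature; reaction started with fluorescent substrate, 50 nM final. Fluorescence read kinetically at 0 and 10 min; buffer-only wells as negative control.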
WRN helicase inh – WRN helicase (human) inhibition; actives 0.46% (n = 360,000); Potency, µM (highest dose often 114 µM), for the others: at the highest dose activity change, negative = inhibition, actives largely listed as inhibitors; Q14191; WRN helicase unwinding, fluorescent forked duplex, kinetic; also: % is scaled to controls: 0 for no effect and ±100 for the full control effect; nearly all actives have a fitted effect of over 55% in size
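WRN at 20 nM final was preincubated with compound for 15 min at room temperature; reaction started with 100 nM forked duplex oligonucleotide carrying fluorophore and quencher plus 2 mM ATP (final). Unwinding followed kinetically by red fluorescence (ex 525/em 598 nm).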
Pol kappa inh – blocks human DNA polymerase kappa activity | Q9UBT6 | purified Pol kappa, fluorescent DNA synthesis assay, 10 min | Potency, µM (highest dose often 107 µM), without a hit: top-dose activity, negative = inhibition, hits mostly inhibitors | actives 0.53% (n = 400,000); also: % is scaled to controls: 0 for no effect and ±100 for the full control effect
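Pol kappa 10 nM + cpd, 15 min RT; start w/ substrate 50 nM final; fluorescence kinetic read, 0 and 10 min. Neg ctrl: buffer, no enzyme.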
* = called active by the depositor; ? = inconclusive; / = no result given; [ ] = another dose, or the depositor's remark. Rows were chosen to be rich in hits. Some 2.4% of all compounds tested hit in one or more screens of this group. Calls follow the shape of the dose curve; as a rule, active = well fitted curve in the direction sought with a large enough effect; inconclusive = small, poorly fitted or top-dose-only effect, or another doubt; inactive = no such curve, though single readings can be large; an effect the other way counts as inactive or inconclusive. Potency is read from the fitted curve at half-maximal effect.

SMILES	FEN1 inhibitor	Pol beta inh	Pol eta inh	POLI inh	WRN helicase inh	Pol kappa inh
Cc1ccc(NC(=O)CSc2nc3ccccc3nc2Cc2ccccc2)c(Cl)c1	15%	1%	-21%	-14%	/	-9%[60.1 µM]
Cc1cc2nc(-c3ccc(SCC(=O)N4CCOCC4)nc3)[nH]c2cc1C	-1%	?	-6%	?	-20%	-19%
Cc1cc(C)cc(NC(=O)CSc2ncc(S(=O)(=O)c3ccccc3)c(=O)[nH]2)c1	/	6%	/	/	/	/
Cc1ccc2nc(-c3ccc(NC(=O)CN4CCN(C(=O)c5ccco5)CC4)cc3)sc2c1	-3%	32µM*	79µM*	28µM*	?	45µM*
CC(/C=N/n1c(-c2ccc(Cl)cc2)n[nH]c1=S)=C\c1ccco1	-13%	?	18µM*	?	-12%[11.6 µM]	?
COc1cccc(/C=N/n2c(-c3n[nH]c4c3CCC4)n[nH]c2=S)c1O	3%	-18%	-15%	-9%	-9%	-13%
CCN(CC)c1ccc(C=C2C(=O)OC3(CCCCC3)OC2=O)cc1	?	1%	-1%	?	50µM*	-2%
CCOC(=O)Cc1cc(=O)n2[nH]c(-c3ccc(C)cc3)cc2n1	-5%	22µM*	?	79µM*	-17%[57.1 µM]	-38%
O=c1c2ccccc2nc2n1CCCCC2	-15%	21%	4%	-6%	6%	1%
O=c1[nH][nH]c2c1[C@H](c1ccc(F)cc1)O[C@H](CCc1ccccc1)C2	/	/	/	/	-2%	/
CC(=O)NN1C(=O)/C(=C\c2ccc(Br)o2)SC1=S	-14%	28µM*	25µM*	?	-17%[57.1 µM]	?
Cc1ccc2nc(/C(C#N)=C\c3ccc(N4CCOCC4)o3)[nH]c2c1	?	35µM*	?	?	45µM*	-20%
CCn1c(=O)cc(OCC(=O)NCc2ccco2)c2ccccc21	10%	45µM*	?	?	-18%	-15%
COC(=O)c1c(NC(=O)C2CC=CCC2C(=O)O)sc(C(N)=O)c1C (configuration not stated)	0%	3%	?	14µM*	?	-17%
Cc1cc(C)nc(N/N=C/c2ccccc2OCC(=O)O)n1	-6%	-7%	28µM*	10%	-3%[11.6 µM]	-10%
Cc1cccc(Cn2cc(S(=O)(=O)c3ccc(Cl)cc3)c(=O)c3cc4c(cc32)OCO4)c1	-9%	32%	-6%	34%	/	-1%
C=C(CC)C(=O)c1ccc(OCC(=O)O)c(Cl)c1Cl	-14%	1%	79µM*	10µM*	?	-7%
CN(C)c1nc(=NCc2cccs2)ss1	-5%	/	1%	12%	22µM*	-2%
COC(=O)c1cc2oc3ccccc3c2n1Cc1cc(C)ccc1C	17%	4%	/	2%	/	-13%
Cc1ccc2nc(-c3ccc(C)c(NC(=O)COc4ccccc4Cl)c3)oc2c1	2%	/	/	29%	/	12%
CC(C)CC(NC(=O)OC(C)(C)C)c1cn([C@@H](Cc2ccc(O)cc2)C(=O)N2CCN(C(=O)OC(C)(C)C)CC2)nn1 (some centres not stated)	-5%	35µM*	-22%	15%	-6%	-7%
COc1ccc(O)c(/C=N/NC(=O)c2ccc(OCc3cccc(Br)c3)cc2)c1	3%	16µM*	-10%	?	-6%	-9%
CC1(C)NC(=O)N(CN2C(=O)NC(C)(C)C2=O)C1=O	-2%	79µM*	-8%	-4%	5%	2%
CCCc1nc2sc3ccccc3c(=O)c2c(=O)n1Cc1ccco1	-4%	50µM*	?	?	-22%	?
CCn1c(SCC(=O)N/N=C(\C)c2ccco2)nnc1-c1ccccc1	-4%	13%	-6%	13%	1%	5%
SMILES	FEN1 inhibitor	Pol beta inh	Pol eta inh	POLI inh	WRN helicase inh	Pol kappa inh
CCCCCCc1cc2cc(-c3nnc(-c4ccccc4O)o3)c(=O)oc2cc1O	5%	?	1.8µM*	?	-13%	0%
COc1ccccc1N1CCN(C(=O)/C=C/c2ccco2)CC1	12%	-1%	?	-16%	-20%[57.1 µM]	-24%
O=C(N/N=C/C=C/c1ccco1)c1cccnc1	-4%	-1%	?	32µM*	-22%[57.1 µM]	-42%
COc1ccc(/C=N/Nc2snc(SC)c2C#N)cc1OC	-5%	?	-5%	?	-12%	-22%
COC(=O)c1ccc(NC(=O)c2c(-c3ccccc3)c(-c3ccccc3)nn(C)c2=O)cc1	-1%	-8%	-8%	24%	/	-9%
Oc1ccc(NCc2cccc(OCc3ccc(F)cc3)c2)cc1	?	15%	-20%	22µM*	8%	-20%
COc1cc2cc(Oc3ccc4ccc(=O)oc4c3)c(=O)oc2cc1OC(=O)C=C(C)C	/	14µM*	/	/	/	/
O=C(NCCc1ccc(Cl)cc1)c1cc2c(s1)-c1ccccc1OC2	-14%	35µM*	-9%	89µM*	/	?
Cc1cccc(N2CCN(C(=O)Cn3c(-c4cccs4)cc4ccccc43)CC2)c1C	-11%	31%	-14%	12%	/	-12%
O=C(NC1CCCC1)c1sc(=S)n2c1[nH]c(=O)c1ccccc12	?	?	56µM*	?	-30%	-24%
Cc1cccc(-c2noc(-c3ccccc3OCC(=O)Nc3ccc([N+](=O)[O-])cc3)n2)c1	-16%	5%	-7%	2%	/	-19%
CN(C)S(=O)(=O)N1CCC(Oc2cccc(C(=O)N3CCCCCCC3)c2)CC1	4%	0%	-10%	89µM*	-3%[11.6 µM]	-10%
COc1cccc2cc(C(=O)Oc3ccccc3)c(=O)oc12	-5%	89µM*	?	0%	-9%	-13%
CCc1nnc(NC(=O)CSc2nc3c([nH]c4ccccc43)c(=O)n2-c2cc(C)cc(C)c2)s1	-5%	23%	-9%	20%	/	-8%[60.1 µM]
CC(C)(C)c1cc(CN2CCN(CCO)CC2)cc(C(C)(C)C)c1O	-16%	0.89µM*	-1%	-14%	-5%	0%
COc1ccc(C)cc1NC(=O)CN1C(=O)COc2ccc(S(=O)(=O)NC3CCCC3)cc21	-17%	-14%	-7%	-7%	/	-2%
C=CCN1C(=O)/C(=C/c2ccsc2)SC1=S	14%	12%	1%	1%	-2%	-17%
Cn1cccc1-c1cc(C(=O)N/N=C/c2ccc([N+](=O)[O-])cc2)[nH]n1	-10%	11%	3%	20%	-17%	-7%
COc1cccc(CN2CCC2(C)C(=O)Nc2ccc3c(c2)CCN3C(C)=O)c1F (configuration not stated)	/	/	/	/	1%	/
CC(C)c1ccc(NC(=O)Nc2nnc([C@H]3C[C@H](O)[C@@H](CO)O3)s2)cc1	/	/	/	/	7%	/
Cc1ccc2c(c1)c1nnc(SCC(=O)Nc3ccccc3C(F)(F)F)nc1n2CC(=O)O	-2%	2%	-8%	31%	-21%	7%
